# CFTR F508del cor = CFTR F508del correction in bronchial cells | AID 720511 | CFBE cells, YFP halide quenching; stimulated with forskolin plus potentiator P3; % fluorescence drop versus neutral controls | activity (quench increase), % at 7.58 µM | 0.36% of 350,000 active;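 active means mean added fluorescence quench of at least 8% versus neutral control, with both replicates also reaching 8%; inconclusive means only one of the mean or replicate conditions met; inactive means mean below 8% and not both replicates reaching 8%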;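 further: cells transiently co-express mutant CFTR-F508del with the halide-sensitive YFP; corrector assay measuring rescue of mutant channel to the surface after 24 h compound exposure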
# PglD inh = PglD (C. jejuni) enzyme inhibition. 0.098% of 360,000 active. purified PglD enzyme, DTNB colorimetric CoA detection. inhibition, % at 12.5 µM; in the data active means inhibition above about 16%, passing the limit was not always enough; inconclusive means no clear call, values can overlap the other calls
# ALR inh = human ALR oxidase inhibition via reduced H2O2 | P55789 | purified ALR, DTT oxidation, H2O2 HRP-luminol luminescence | 3.8% of 290,000 active | inhibition, % (concentration not given with the values) | AID 485317;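 active means mean replicate inhibition above about 79%, with every replicate also reaching it, limit read from the data; inconclusive means only one of the two criteria met; inactive means mean below limit and not every replicate reaching it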
# Target sequence (P55789 whole entry, looked up): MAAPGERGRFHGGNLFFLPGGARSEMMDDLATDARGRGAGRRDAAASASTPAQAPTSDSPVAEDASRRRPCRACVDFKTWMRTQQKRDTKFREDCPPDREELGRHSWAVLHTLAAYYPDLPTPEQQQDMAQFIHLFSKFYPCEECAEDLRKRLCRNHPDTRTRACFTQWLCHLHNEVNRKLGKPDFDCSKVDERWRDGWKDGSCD
# CASP6 VEID inh = inhibitors of human caspase-6; P55212; purified caspase-6, Z-VEID-R110 cleavage fluorescence; inhibition, % at 12.5 µM; 0.53% of 350,000 active; AID 686996;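 active means mean inhibition across replicates at least about 35%, with every replicate also reaching that limit, limit read from the data; inconclusive means only one of the two criteria met; inactive means neither criterion met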;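 further: 0% = median of neutral control wells and 100% = no fluorescence left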
# Target sequence (P55212 24-179 limits assumed): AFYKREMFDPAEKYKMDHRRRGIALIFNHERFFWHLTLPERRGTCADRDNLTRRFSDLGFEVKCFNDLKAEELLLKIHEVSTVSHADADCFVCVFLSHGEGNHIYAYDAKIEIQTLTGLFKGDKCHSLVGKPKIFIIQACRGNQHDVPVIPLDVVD
# Target sequence (P55212 194-293 limits assumed): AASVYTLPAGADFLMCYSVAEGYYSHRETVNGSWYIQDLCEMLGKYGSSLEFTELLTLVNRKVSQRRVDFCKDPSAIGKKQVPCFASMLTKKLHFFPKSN
# NSD2 HMT inh = NSD2 (human) methyltransferase inhibition; O96028; NSD2 peptide methylation, AlphaScreen, 120 min; inhibition, % at 12.5 µM; 0.54% of 310,000 active; in the data active means inhibition above about 50%
# Env fusion inh = HIV envelope-mediated fusion inhibition. HeLa-JRFL Env/CEM21 cell fusion, luciferase. inhibition, % at 12.3 µM. 1.1% of 360,000 active;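 active means mean replicate inhibition score of at least 50 and every replicate individually at or above 50; inconclusive means only one of the two criteria met; inactive means mean below 50 and not all replicates reaching 50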;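 further: 0% = plate neutral controls and 100% = maraviroc near 300 nM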
# An asterisk follows results filed as active; ? = inconclusive; · = no result shown; [ ] = another dose, or the depositor's remark. Most compounds without a hit are left out; they make up all but 4.1% or so of the library.
SMILES,CFTR F508del cor,PglD inh,ALR inh,CASP6 VEID inh,NSD2 HMT inh,Env fusion inh
COc1ccc(NC(=O)CSc2sc3c(O)cc(=O)[nH]c3c2C#N)c(OC)c1,-1,-4,33,59*,47,18
O=C(C(Cc1ccccc1)NS(=O)(=O)c1cccc2cccnc12)N1CCc2ccccc21 (stereo unspecified),2,0,88*,0,·,55*
O=C1C(Cl)=C(N2CCCCCC2)C(=O)N1c1ccccc1,·,-3,3,·,-1,105*
O=C(C[C@@H]1C[C@@H]2c3cc(NC(=O)C4CCC4)ccc3O[C@@H]2[C@@H](CO)O1)NCC(F)(F)F,1,0,·,-3,·,90*[16.7 µM]
COC(=O)N(C)c1nc2ccccc2s1,·,-8,4,·,0,·
COc1ccc2c3c([nH]c2c1)[C@@H](CO)N(C(=O)Nc1ccccc1F)CC31CCN(C(=O)C2CC2)CC1,0,·,·,-2,·,·
Cc1cc(C)cc(SCc2noc(C(=O)NCc3ccccc3)c2C(=O)NCc2ccccc2)c1,0,0,-4,·,·,64*
O=C(O)c1ccccc1N=Nc1ccc(O)cc1,-3,-4,99*,·,·,15
Cc1nc2ccccc2n1CC(=O)c1ccc(O)c(O)c1,-2,2,98*,22,·,?
COCCN(C(=O)COC(=O)Cc1coc2cc(C)ccc12)c1c(N)n(Cc2ccccc2)c(=O)[nH]c1=O,3,0,0,52*,5,-8
C[C@H]1CN([C@@H](C)CO)S(=O)(=O)c2ccc(-c3ccc(F)cc3)cc2O[C@@H]1CN(C)C(=O)C1CC1,2,·,·,·,·,10[16.7 µM]
Cc1cccc(C)c1-n1nnnc1C(c1ccnc2ccccc12)N(CCC#N)Cc1ccccc1 (stereo unspecified),-4,·,·,-2,·,7
COc1ccc(S(=O)(=O)N2C[C@@H](O)COC[C@@H]3O[C@H](CC(=O)N(C)C)CC[C@H]32)cc1,1,7,·,0,·,12[16.7 µM]
COc1ccc(NC(=O)CSc2nc3ncccc3[nH]2)cc1OC,·,1,96*,·,0,-30
C[C@@H]1CCCCO[C@H](CN(C)C(=O)CCCN(C)C)[C@H](C)CN([C@@H](C)CO)C(=O)c2cc(NS(C)(=O)=O)ccc2O1,0,-3,·,-27,·,-9[16.7 µM]
C[C@@H]1CN([C@H](C)CO)S(=O)(=O)c2ccc(-c3ccccc3)cc2O[C@H]1CN(C)Cc1ccccn1,16*,0,·,-1,·,22[16.7 µM]
CC(=O)NC(c1ccc2ccccc2c1)c1ccc2cccnc2c1O (stereo unspecified),13*,2,-8,-3,2,-15
O=C([C@@H]1[C@@H](CO)[C@@H]2Cn3c(ccc(-c4cccnc4)c3=O)[C@H]1N2CC1CC1)N1CCCCC1,·,3,·,-1,·,·
COc1ccc(NC(=O)C(C)Sc2ccccc2)cc1 (stereo unspecified),·,1,-6,·,-2,·
CC(=O)CC(=O)Nc1ccn(-c2ccccc2)n1,·,1,82*,·,0,·
Cc1cc(C(=O)N/N=C/c2ccc3c(c2)OCO3)c2ccccc2n1,19*,·,-21,-1,-1,-30
CC(OC(=O)COc1ccccc1[N+](=O)[O-])C(=O)Nc1ccc(N2CCOCC2)cc1 (stereo unspecified),-4,·,76*,1,-1,10
CCCCC1(CO)C(=O)N(c2ccccc2)N(c2ccccc2)C1=O,-2,1,0,3,7,-1
CCCNC(=O)C[C@@H]1C[C@@H]2c3cc(NC(=O)Cc4ccncc4)ccc3O[C@@H]2[C@H](CO)O1,0,2,·,·,·,91*[16.7 µM]
S=c1nc(-c2ccccc2Br)[nH][nH]1,-1,0,99*,1,1,·
SMILES,CFTR F508del cor,PglD inh,ALR inh,CASP6 VEID inh,NSD2 HMT inh,Env fusion inh
C[C@H]1CCCCO[C@H](CN(C)C(=O)Nc2ccc(C(F)(F)F)cc2)[C@@H](C)CN([C@@H](C)CO)C(=O)c2cc(NS(=O)(=O)c3ccccc3)ccc2O1,1,0,·,0,·,78*[16.7 µM]
COCC(=O)N1CC(=O)N2[C@@H](CO)[C@@H](c3ccc(-c4cccnc4)cc3)[C@@H]2C1,-2,·,·,0,·,·
Cc1nc(N2CCN(c3ccccc3)CC2)nc2c1C(=O)CC(c1ccccc1)C2 (stereo unspecified),·,-9,-8,·,-2,64*
COc1ccc(S(=O)(=O)N2C[C@@H](O)COC[C@@H]3O[C@@H](CC(=O)NCCCN4CCOCC4)CC[C@H]32)cc1,-3,1,·,-9,·,·
CC(=O)NNC(=O)c1cc2sccc2s1,·,·,·,4,-4,0
O=C(CN1CCOCC1)NCC[C@@H]1CC[C@@H](NC(=O)Nc2ccc(F)cc2)[C@@H](CO)O1,-1,-2,·,-1,·,-8[16.7 µM]
COc1ccc(-n2c(-c3cnccn3)n[nH]c2=S)cc1,·,-4,90*,·,-1,-74
